Test results from the supplement of paper PMC6555819.

Legend:
Experiment in all cases: PBM binding z-score (relative to random genomic background probes); higher = stronger binding; sequences stand for … in GC…GCGATTGACAGCGTAGAATGAAGG
[1] = test system: RARb homodimer (NR concentration 270 nM)
Method in brief: (§1)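 Ligand-free nuclear receptor dimers were applied to custom Agilent 4×180K protein-binding microarrays whose double-stranded probes carried direct-repeat seeds, single-nucleotide variants, half-site ablations and random human genomic background sequences in 34-nt variable regions. Incubation lasted 1 h. Binding z-scores were computed against the random background probes from regression-normalized fluorescence.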

[2] = test system: RARg:RXRa (NR concentration 270 nM, RXRa partner concentration 90 nM)
Method in brief: as §1

[3] = test system: RARg homodimer (NR concentration 270 nM)
Method in brief: as §1

[4] = test system: RXRa DBDmut IVT, anti-RXR (DBD mutation: RXRa K156A/R161A, NR concentration 90 nM)
Method in brief: as §1

[5] = test system: RXRa homodimer (NR concentration 180 nM)
Method in brief: as §1

[6] = test system: THRa:RXRa (NR concentration 90 nM, RXRa partner concentration 90 nM)
Method in brief: as §1

[7] = test system: THRa homodimer (NR concentration 90 nM)
Method in brief: as §1

[8] = test system: VDR homodimer (NR concentration 270 nM)
Method in brief: as §1

Sequence | PBM binding z-score [1] | PBM binding z-score [2] | PBM binding z-score [3] | PBM binding z-score [4] | PBM binding z-score [5] | PBM binding z-score [6] | PBM binding z-score [7] | PBM binding z-score [8]
CCGAGTAGGTTATGGTGCATTCAGGCAACGGTGA | 1.06 | 0.337 | 0.381 | 0.527 | 0.5 | 0.6 | 0.468 | 0.619
CCTACTGGGCCATTCAGAGGTCATAGATCATATG | 3.97 | 4.15 | 2.99 | 0.411 | 3.98 | 3.27 | 1.4 | 2.6
ATCTCTAGGTAAGACTCAGCTCAGTGAAGAACGC | 0.128 | -0.176 | 0.0732 | 0.0476 | -0.204 | 0.124 | 0.524 | 0.3
GGAACGAGGGCAAAGTTGAAAGCATCTGTCGACG | 1.51 | 2.59 | 1.86 | 2.79 | 2.88 | 1.59 | -0.341 | 0.999
TCTTGTAGATCAACAGAGGTTAAGAAAGTGCGCT | 1.45 | 0.848 | 0.565 | 0.665 | 1.68 | 2.55 | -0.186 | 0.274
GTACCAAGGTGCATAGGTCGTTGATGAGTAGGCG | 0.393 | 0.769 | 0.407 | 0.546 | 1.3 | 0.111 | -0.427 | 0.968
ATCGAAATGTCGAAGGTGAGTATACCCACCCGAA | -0.167 | 0.233 | 0.587 | -0.753 | 0.434 | -0.023 | -0.43 | -0.0115
TCTTGTAGAGCAATAGAGGTTAAGAAAGTGCGCT | 0.76 | 0.413 | 0.158 | -0.107 | 0.858 | 1.76 | -1.07 | -0.332
ATCTCTAGATAACCAAGTTCAGTGAATGCCGAAC | 1.07 | 0.446 | 0.535 | 0.852 | 0.659 | 0.42 | 0.172 | 2.11
CAAACTAGGTCAAGGTCAAACTCGGTTTGTGCCA | 5.07 | 6.04 | 6.55 | 3.28 | 5.73 | 4.64 | 3.95 | 3.81
GGAACGAGGGCAAGTTGATAGCGGAGTTTGATGG | 1.43 | 1.28 | 1.74 | 2.31 | 0.823 | 1.13 | 0.118 | 1.73
CGTCCAAGGTGAGAGAGGTCAGTGAATGCCGAGT | 4.13 | 3.38 | 3.7 | 0.994 | 2.89 | 3.33 | 1.95 | 3.07
CAAACTAGGTGACCGGAAGGTCAAAGTCCGCATG | 4.4 | 5.38 | 3.94 | 0.562 | 3.89 | 3.57 | 1.86 | 2.49
GGAACGAGGGCTTTCGAGTTGATAGCATGGCGAT | -0.798 | -0.258 | -0.353 | 0.228 | -0.0785 | 0.893 | -0.983 | 0.344
CGTCAAAGTTCAAGGTAACGTAGCAGAAAGCAGC | 3.85 | 5.5 | 6.15 | 4.38 | 4.75 | 3.01 | 1.09 | 3.26
TAGCCTTGGTCATGCGGGCCAGTATAGTGTCGGC | -0.234 | -0.0381 | 0.129 | -1.52 | -0.29 | -0.715 | -0.902 | -0.904
CGGCCAAGGTCAAGGTCAGTGAAAGAGACTCGAA | 5.16 | 6.85 | 7.69 | 3.48 | 6.81 | 4.33 | 2.89 | 2.95
ACAGACAGGTGAGTGAAGGTAATTCAGCTGGACG | -0.0285 | 0.335 | 0.578 | -0.442 | 0.191 | 1.25 | -0.521 | -0.158
TCTTGTAGATCAACAGGAGGTTAAAAAAGATCGA | 0.404 | 0.947 | 0.461 | 0.247 | 0.896 | 0.886 | -0.654 | 0.215

Sequence | PBM binding z-score [1] | PBM binding z-score [2] | PBM binding z-score [3] | PBM binding z-score [4] | PBM binding z-score [5] | PBM binding z-score [6] | PBM binding z-score [7] | PBM binding z-score [8]
CAAACTAGGTCAAGAGGTAAAAGTCCGCTTCCCG | 3.32 | 4.71 | 4.74 | 1.44 | 3.45 | 2.99 | 1.2 | 0.657
CTAACTAGGTCAAGGACAGTGAATCTCCGCACGC | 3.16 | 3.64 | 4.21 | 1.34 | 2.64 | 3.08 | 2.01 | 0.398
GCTACTGGGGCAAAGCAGGTTACCATAAGGTTGG | 1.16 | 0.343 | 0.791 | 0.0265 | 0.261 | 2.75 | 0.258 | -0.451
AGTCAAAGTCCAGGACGAGGTAACGTAAAGCACG | 0.381 | 0.451 | 0.688 | -0.0759 | 0.28 | 1.89 | 1.14 | -0.089
CGTCCAAGGTCAATGCTAGGTCTGTGAAAGCATT | 3.89 | 5.81 | 6.03 | 3.79 | 4.4 | 3.78 | 2.25 | 2.69
TCTTGTAGATCAGCACGTTAAGAAAGCTGGCCAA | -0.823 | -0.246 | -0.479 | 0.626 | -0.185 | -0.261 | -0.422 | -0.0275
AGAACGAGGGCCCGCTGAGTTGATAGCAGAGTAG | -1.16 | -0.775 | -0.722 | -0.659 | -0.399 | -1.6 | -0.89 | -0.586
AGAATGAGGTTATTTAGATCAGGGAATTGCGGTC | 0.824 | 1.13 | 0.824 | 2.53 | 1.9 | 2.17 | 1.06 | 1.48
TTACCTAGGTGAAGGTCGTTGATCCCTCTGTAGA | 1.21 | 0.824 | 0.525 | -0.143 | 1.29 | 1.9 | 0.379 | 0.61
CGAACTAGGTCAAGGACGGTGAATCTCCGCACGC | 2.96 | 3.53 | 4.38 | 0.975 | 2.64 | 2.88 | 1.24 | -0.409
CAAACTAGGTCAAGGTAAAAGTCGGTTTGTGCCA | 3.47 | 3.84 | 5.09 | 1.52 | 2.93 | 3.03 | 1.49 | 0.742
GCATATAAGTAATACAAGGTGAAAGTCCGATTGT | 0.816 | 0.308 | 0.389 | 0.717 | 0.568 | 2.96 | 0.985 | -0.188
GTACCAAGGTGAATAGGTCGTTAATGAGTAGGCG | 1.88 | 2.4 | 1.37 | -0.112 | 1.7 | 1.7 | 0.636 | 0.459
CCTGGTTGGTCAAGGTCACACACGCTATAGGTAC | 4.45 | 4.58 | 4.71 | 1.46 | 4.69 | 4.36 | 4.54 | 3.51
GCTAGTTGGCCAGTAAAAGGTCACACACCGGTCG | 5.19 | 5.15 | 4.08 | 0.252 | 5.46 | 3.55 | 1.33 | 1.49
AGTCAAAGTTCATCTAGGTAATGTAAGATATGCT | 3.87 | 5.56 | 6.17 | 4.52 | 4.6 | 2.92 | 0.21 | 5.21
AGAACGAGGGCATGCTGAGTTGATAGCAGAGTAG | 0.498 | 1.33 | 1.34 | 2.24 | 0.92 | 1.2 | -0.497 | 1.74
GCTATTAGTTGAAAGGGCAACCAAATGATTCTCG | 2.12 | 1.54 | 1.36 | 1 | 1.26 | 0.682 | -0.397 | 0.22
GATACAGGGTCAGCTAGAGTCCAGAGTATGGAAA | 3.02 | 5.59 | 4.41 | 1.39 | 4.32 | 2.88 | 0.377 | 1.58

Sequence | PBM binding z-score [1] | PBM binding z-score [2] | PBM binding z-score [3] | PBM binding z-score [4] | PBM binding z-score [5] | PBM binding z-score [6] | PBM binding z-score [7] | PBM binding z-score [8]
ACTATTAGTTGAGACGAGGGCAACCGCTAGGTTG | 1.35 | 0.408 | 0.507 | 0.704 | 0.516 | 2.66 | 0.222 | 0.863
ATCTCTAGGTAAAAGTTTAGTGAATCCCGAGGAT | 0.137 | 0.438 | 0.614 | -0.116 | 0.318 | 0.379 | 0.343 | 0.554
TCTTGTAGATCAAGCAGGTTAGGAAAGCCTGAGT | 0.012 | -0.289 | -0.589 | 0.37 | -0.0446 | 0.0299 | -0.467 | 0.231
CCGAGTAGGTTATGGGGCAGTCAGGCAACGGTGA | 0.983 | 0.587 | 0.165 | -0.557 | 0.291 | 0.277 | -0.143 | -0.221
ATCGAAAGTTCGAAGGTGAGTATACCCACCCGAA | 0.995 | 1.82 | 1.51 | 1.94 | 2 | 0.601 | -0.388 | 1.07
TCTTGTAGATCAAAGGTTAAGATAGCCGAAGCCT | 1.61 | 2.19 | 1.11 | 0.675 | 3.56 | 1.38 | -0.548 | 0.153
ATCTCTAGGTAACCAAGTTCAGGGAATGCCGAAC | 1.55 | 0.828 | 0.852 | 0.481 | 0.745 | 1.69 | 0.87 | 2.84
CCTTACGAGTCAAGGTTATAGCACGGGTGGTACG | 1.07 | 0.83 | 0.637 | 0.174 | 1.07 | 1.58 | 0.715 | 0.529
CCTTACGGGTCACGAGTTTATAGCACGACGAGCG | 3.38 | 5.62 | 5.24 | 2.39 | 5.78 | 2.82 | 0.451 | 4.44
AGTCAAAGTTCAGGACGATGTAACGTAAAGCACG | 2.88 | 3.94 | 4.82 | 2.83 | 2.53 | 1.92 | 0.0967 | 1.75
GCGACTGTGGCATCAGCAGGTTACCATAACTTAA | 0.205 | -0.1 | -0.291 | -0.209 | 0.187 | 0.277 | 0.0891 | -0.501
CCTACGGGGCCAAAAAGGTCATTGATGCCGATAA | 4.54 | 5.07 | 4.8 | 1.23 | 5.09 | 3.44 | 0.423 | 3.98
AGAATGAGTTTAAGATCAGGGAAACAGAATACAT | -0.102 | 0.254 | 0.612 | 2.68 | 0.484 | 0.276 | -0.184 | 2.06
GGAACGAGGGCAAGTTGATGGCAGAGTTTGATGG | 1.59 | 1.66 | 1.92 | 2.1 | 1.05 | 1.34 | 0.188 | 1.5
TCTATTAGTCGATTAGGGCAACCGAAACAGCGGA | 0.367 | 0.53 | 0.468 | 0.914 | 0.681 | 0.811 | 0.361 | 0.0266
TCTCGGAGGACACGAAGGTCAGAGCATTCCAGAG | 3.61 | 3.22 | 4.02 | 0.583 | 1.97 | 2.87 | 0.91 | 1.04
CAAACTAGGTCCCGAAAGGTCAAAGTCGAATGAC | 4.87 | 5.77 | 5.09 | 1.4 | 6.66 | 4.1 | 1.43 | 2.66
ACTGGTTGGTCAGCTGAGGTCACACACAATTCGG | 4.63 | 4.08 | 4.57 | 1.23 | 4.2 | 5.13 | 5.73 | 4.2
